The results in this text go back to PubChem BioAssay AID504534 (National Center for Advancing Translational Sciences (NCATS), 2011).

Inconclusive results are not listed. Unmarked numbers belong to inactive results. Activity calls are given as the source filed them. Calls come from the whole dose curve; as a rule, active = well fitted curve in the direction sought with a large enough effect; inconclusive = small, poorly fitted or top-dose-only effect, or another doubt; inactive = no such curve, though single readings can be large or run the other way.
Potency is the fitted concentration of half-maximal effect.

The assay in a line: Secondary Assay for Inhibitors of Human Cdc-like kinase 4 (Clk4): HEK-293 Cell Viability Assay. For activity change, negative = cytotoxicity: % of control where 0% means no effect.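 Note: cytotoxic hits lower the ATP light signal so activity reflects loss of viability.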 To be noted: HEK-293 viability, ATP luminescence (CellTiter-Glo), 24/48 h; series mostly up to 46.1 µM; activity change, negative = cytotoxicity: at the top concentration. As for the experimental part: NIH Molecular Libraries Probe Production Centers Network [MLPCN] NIH Chemical Genomics Center [NCGC] MLPCN Grant: 1R03MH084827-01 Assay Submitter (PI): Tom Misteli NCGC Assay Overview: Cytotoxicity of the active compounds in the Clk4 screens was assessed using the CellTiter-Glo Luminescent Cell Viability Assay kit (Promega, USA) in the HEK-293 (ATCC) cell line. CellTiter-Glo measures the intracellular ATP present in metabolically active cells using Ultra-Glo as the luciferase to detect ATP levels. In brief, the luciferase in the buffer catalyzes the oxidation of luciferin to oxyluciferin and light which is dependent on ATP. […] Wells treated with various concentrations of cycloheximide (Sigma) and DMSO, and wells with media alone were used as positive and negative controls, respectively. […] [1] http://www.promega.com/tbs/tb288/tb288.pdf
NCGC Assay Protocol Summary: HEK-293 cells were grown in a flask up to 80% confluence. Cells were trypsinized, washed, and resuspended in MEM Eagle + 10% FBS + 1% pen-strep media at a concentration of 120 cells/uL. Five uL/well of cell solution was dispensed into a 1536-well assay plates (Greiner, solid white medium-binding plates) with Aurora Discovery BioRAPTR Flying Reagent Dispenser (FRD; Beckton-Dickenson). Cells were pre-incubated at 37 degree Celsius, 5% CO2 for four hours. Compound and control solutions (23nL) were then transferred to the assay plate using the Kalypsys 1536-pin tool. Assay plates were re- incubated at 37 degree Celsius, 5% CO2. After 24 or 48 hours, five uL of CellTiter Glo detection reagent was added. Luminescence signal was read with Perkin Elmer ViewLux plate reader after 30 min room temperature incubation.
Turning to `COc1cccc(Nc2ncc3ncc(=O)n(C)c3n2)c1`, the “activity change, negative = cytotoxicity” value was -7.13%.
On the same count and under the same terms, next, `Cc1occc1-c1ccc2ncnc(NCCc3cnc[nH]3)c2c1`: -16.7%; `CN(CC1CCCCO1)c1ncnc2ccc(-c3ccc4c(c3)OCO4)cc12` (stereo not given): 6.87%.
Take `Cc1occc1-c1ccc2ncnc(NCc3ncc[nH]3)c2c1`: the “activity change, negative = cytotoxicity” value was -0.463%.
For the compound `CCNC(=O)c1ccc(-c2ccc3ncnc(NCc4nccs4)c3c2)o1`, the “activity change, negative = cytotoxicity” value was -4.27%.
Regarding `CN(C)CCNc1ncnc2ccc(-c3ccc4c(c3)OCO4)cc12`, the “activity change, negative = cytotoxicity” value was -19.2%.
The same measure, in the same setting: then `Cc1nc(C)c(-c2ccc3ncnc(NCc4ncc[nH]4)c3c2)s1`, with -19.3%.
Consider `Cc1cccc(-c2ccc3ncnc(NCc4cccc(F)c4)c3c2)c1`, for which the “activity change, negative = cytotoxicity” value is -6.26%.
With `CCNC(=O)c1ccc(-c2ccc3ncnc(NCCc4cnc[nH]4)c3c2)o1`, the “activity change, negative = cytotoxicity” value is 0.0342%.
Still for that read-out and setting: next, `c1nc(N2CCOCC2)c2cc(-c3ccc4c(c3)OCO4)ccc2n1`: -4.64%; `COc1cccc(-c2ccc3ncnc(NCc4cccs4)c3c2)c1`: -9.42%.
Same read-out and setting: then `CC(Nc1ncnc2ccc(-c3ccc4c(c3)OCO4)cc12)c1ccco1` (stereo not given), with -15.7%; and `c1cncc(CNc2ncnc3ccc(-c4ccc5c(c4)OCCO5)cc23)c1`, with 14.9%; and `Cc1nc(CCN(C)c2ncnc3ccc(-c4ccc5c(c4)OCO5)cc23)cs1`, with -17%.
With `Clc1cccc(-c2ccc3ncnc(NCc4ccc5c(c4)OCO5)c3c2)c1`, the “activity change, negative = cytotoxicity” value was -13.9%.
As for `CC(O)c1ccc(-c2ccc3ncnc(N4CCOCC4)c3c2)o1` (stereo not given), the “activity change, negative = cytotoxicity” value is 0.411%.
`Cc1csc(CNc2ncnc3ccc(-c4ccc5c(c4)OCO5)cc23)n1`: the “activity change, negative = cytotoxicity” value is -28.3%.
Still for that read-out and setting: then `Cn1cnc(CCNc2ncnc3ccc(-c4ccc5c(c4)OCO5)cc23)c1`, with 1.14%; and `c1csc(CNc2ncnc3cc(-c4ccc5c(c4)OCO5)ccc23)c1`, with -10.7%.
As for `c1nc(NCc2ccc3c(c2)OCO3)c2cc(-c3ccoc3)ccc2n1`, the “activity change, negative = cytotoxicity” value is -9.32%.
The same measure, in the same setting: next, `c1cncc(CNc2ncnc3ccc(-c4ccc5c(c4)OCO5)cc23)c1`: -18.8%.
Take `c1coc(CCNc2ncnc3ccc(-c4ccc5c(c4)OCO5)cc23)c1`: the “activity change, negative = cytotoxicity” value is -10.3%.
For `Cc1cc(CNc2ncnc3ccc(-c4ccc5c(c4)OCO5)cc23)c(C)o1`, the “activity change, negative = cytotoxicity” value was -18.2%.
With `Clc1cccc(-c2ccc3ncnc(NCc4cccnc4)c3c2)c1`, the “activity change, negative = cytotoxicity” value is -22.8%.
With `Fc1c(-c2ccc3ncnc(NCc4cccs4)c3c2)ccc2c1OCO2`, the “activity change, negative = cytotoxicity” value was -2.4%.
On the same count and under the same terms, next, `CCN(CCc1cn(C)cn1)c1ncnc2ccc(-c3ccc4c(c3)OCO4)cc12`: -6.06%; `COc1cccc(-c2ccc3ncnc(NCc4cccc(F)c4)c3c2)c1`: -5.1%; `Clc1ccccc1-c1ccc2ncnc(NCc3cccs3)c2c1`: -4.53%.
In the case of `O=C(O)c1ccc(-c2ccc3ncnc(NCC4CCCO4)c3c2)o1` (stereo not given), the “activity change, negative = cytotoxicity” value is -5.42%.
Regarding `c1cncc(-c2ccc3ncnc(NCc4ccc5c(c4)OCO5)c3c2)c1`, the “activity change, negative = cytotoxicity” value was 3.84%.
On to `c1nc(N2CCNCC2)c2cc(-c3ccc4c(c3)OCO4)ccc2n1`, for which the “activity change, negative = cytotoxicity” value is -12.9%.
As for `Cc1csc(CNc2ncnc3ccc(-c4ccoc4)cc23)c1`, the “activity change, negative = cytotoxicity” value is -15.6%.
As to `Cc1csc(CNc2ncnc3ccc(-c4ccc(C(C)O)o4)cc23)n1` (stereo not given), the “activity change, negative = cytotoxicity” value is 1.29%.
Same read-out and setting: then `CCCNc1ncnc2ccc(-c3ccc4c(c3)OCO4)cc12`, with 4.07%; and `COc1cccc(-c2ccc3ncnc(NCc4cc(C)cs4)c3c2)c1`, with -9.21%.
Turning to `CN1CCN(c2ncc3nc(-c4cn(C)c5ccccc45)c(=O)n(Cc4cccs4)c3n2)CC1`, the Potency was 8.88 µM (active).
Regarding `Fc1cccc(CNc2ncnc3ccc(-c4cccc(Cl)c4)cc23)c1`, the “activity change, negative = cytotoxicity” value is -12.4%.
With `c1nc(NCC2CCCC2)c2cc(-c3ccc4c(c3)OCO4)ccc2n1`, the “activity change, negative = cytotoxicity” value is 1.59%.
As to `CCNC(=O)c1ccc(-c2ccc3ncnc(NCc4ccc(C)o4)c3c2)o1`, the “activity change, negative = cytotoxicity” value was -9.43%.
Same read-out and setting: next, `Cc1ccc(CNc2ncnc3ccc(-c4ccoc4)cc23)o1`: -2.25%.
